We go through 13 compounds from PubChem BioAssay (Tox21).

SMILES strings stand for the structures. Records with an inconclusive call do not appear. A number with no mark means an inactive call. Activity calls are given as the source filed them. Unless noted, the call rests on the fitted dose curve; in most records, active means well fitted curve in the direction sought with a large enough effect in the repeat runs; inconclusive means weak or mixed curves; inactive means no such curve, though single readings can be large; an effect the other way counts as inactive or inconclusive.

A short description of test [1]: qHTS assay to identify small molecule agonists of the AP-1 signaling pathway - cell viability counter screen (AID 1159525; calls by dose curve; further: nearly all actives have a fitted effect of over 55% in size; further: potency means the concentration at half of the fitted maximal effect). Summed up:
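ME-180 AP-1-bla, 2500 cells/well, Opti-MEM + 0.5% dialyzed FBS; overnight 37 °C; cpd 15-pt titration, 5 h 37 °C; CellTiter-Glo 30 min RT; luminescence read; normalised to TOAB and DMSO controls.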

Test [2] in a line: qHTS assay to identify small molecule agonists of the RXR signaling pathway - cell viability counter screen (AID 1159529). Further: nearly all actives have a fitted effect of over 50% in size. Further: potency means the concentration at half of the fitted maximal effect. The method, boiled down: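 Luminescence from CellTiter-Glo (30 min, RT) measured viability in the same wells as the beta-lactamase reporter readout. Cells: GeneBLAzer RXR-alpha HEK 293T, 2% charcoal-stripped FBS. Compound exposure 16 hr, 37 C.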
A short description of test [3]: qHTS assay to identify small molecule antagonists of the retinoic acid receptor (RAR) signaling pathway (AID 1159552; further: nearly all actives have a fitted effect of over 50% in size; further: potency means the concentration at half of the fitted maximal effect). Summed up:
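Luminescence from a RARE luciferase reporter in C3RL4 cells served as read-out. Cells received compounds together with 1 uM final retinol and incubated 6 hr at 37 C before detection reagent was added for 30 min at room temperature.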

Test [4] is described as follows: qHTS assay to identify small molecule antagonists of the constitutive androstane receptor (CAR) signaling pathway - cell viability counter screen (AID 1224837). Further: nearly all actives have a fitted effect of over 45% in size. Further: potency means the concentration at half of the fitted maximal effect. The method, boiled down:
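Using CellTiter-Fluor, viability is scored in HepG2 cells stably carrying hCAR and a 2.2kb CYP2B6 reporter after 23 hr compound exposure across 15 concentrations, with CITCO present at 50 nM.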

Test [5] concerns the target Nuclear receptor subfamily 1 group I member 3 (Homo sapiens) (UniProt Q14994). Nature of the test: qHTS assay to identify small molecule antagonists of the constitutive androstane receptor (CAR) signaling pathway (AID 1224838).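 Further: HepG2 cells stably expressing hCAR with CYP2B6 luciferase reporter stimulated by CITCO; nearly all actives have a fitted effect of over 40% in size.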 Further: potency means the concentration at half of the fitted maximal effect. The method, boiled down:
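Reporter luminescence was quantified after 24 h exposure of hCAR/CYP2B6-2.2kb double-stable HepG2 cells to compounds at 15 concentrations in the presence of 50 nM CITCO final.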

Test [6] shares this target. Description: qHTS assay to identify small molecule agonists of the constitutive androstane receptor (CAR) signaling pathway (AID 1224839). Further: nearly all actives have a fitted effect of over 15% in size. Further: potency means the concentration at half of the fitted maximal effect. The method, boiled down: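 Luminescence read-out (ONE-Glo, 30 min, room temperature) from double-stable HepG2-CYP2B6-hCAR cells exposed 24 h to 15-point compound series in presence of 0.75 uM PK11195 final.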
Test [7] is described as follows: qHTS assay to identify small molecule antagonists of the estrogen related receptor (ERR) signaling pathway - cell viability counter screen (AID 1224818).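 Further: series mostly up to about 46 µM; viability measured after 17.5 h of compound exposure.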 Summed up:
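In the same ERR cell assay, compound-treated wells (17.5 h, 37 C) were multiplexed with a fluorogenic viability reagent, CellTiter-Fluor, read after 30 min to flag cytotoxic substances.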

Test [8] can be described thus: qHTS assay to identify small molecule antagonists of the estrogen related receptor (ERR) signaling pathway (AID 1224819;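 further: luminescence from an ERR-driven luciferase reporter measured with One-Glo reagent; series mostly up to about 46 µM; nearly all actives have a fitted effect of over 50% in size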). Summed up: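 qHTS in ERR cells, 2,000/well, 1536 format. Cpd (DMSO) added after 6 h settle, 18 h 37 C. One-Glo luminescence, 30 min RT.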
Test [9] in a line: qHTS assay to identify small molecule agonists of the estrogen related receptor (ERR) signaling pathway (AID 1224820). The method, boiled down: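 Quantitative HTS of the LOPAC library used NTP ERR reporter cells treated 18 h at 37 C. Signal is luminescence after One-Glo addition and a 30 min room-temperature incubation.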
In test [10] the test system is estrogen-related receptor alpha (ERRalpha) with PGC-1alpha coactivator, human. Description: qHTS assay to identify small molecule antagonists of the estrogen related receptor signaling pathway with the pleiotropic PPARgamma coactivator (PGC) (AID 1224821; calls by dose curve;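 further: series mostly up to about 46 µM; lower luminescence signal means antagonism of PGC/ERR signalling; nearly all actives have a fitted effect of over 50% in size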). The method, boiled down:
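Quantitative HTS for antagonism: PGC/ERR cells received compounds after 6 h attachment and were incubated 18 h at 37 C, with luminescence (One-Glo) as the endpoint.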

A short description of test [11]: qHTS assay to identify small molecule antagonists of the estrogen related receptor (ERR) signaling pathway from Tox21 library - cell viability counter screen (AID 1224834). Further: nearly all actives have a fitted effect of over 30% in size. Further: potency means the concentration at half of the fitted maximal effect. The method, boiled down:
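CellTiter-Fluor fluorescence measured; ERR cells; 17.5 h compound incubation at 37 C; 30 min reagent step.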

In test [12] the target is Luciferin 4-monooxygenase (Photinus pyralis) (UniProt P08659). Description: qHTS assay to identify small molecule inhibitors of firefly luciferase (AID 1224835). Further: nearly all actives have a fitted effect of over 25% in size. Further: potency means the concentration at half of the fitted maximal effect. The method, boiled down: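 Quantitative HTS format; KM concentrations of both substrates. Purified P. pyralis FLuc activity quantified from luminescence images.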
Luciferin 4-monooxygenase (Photinus pyralis), sequence (P08659 whole entry, looked up): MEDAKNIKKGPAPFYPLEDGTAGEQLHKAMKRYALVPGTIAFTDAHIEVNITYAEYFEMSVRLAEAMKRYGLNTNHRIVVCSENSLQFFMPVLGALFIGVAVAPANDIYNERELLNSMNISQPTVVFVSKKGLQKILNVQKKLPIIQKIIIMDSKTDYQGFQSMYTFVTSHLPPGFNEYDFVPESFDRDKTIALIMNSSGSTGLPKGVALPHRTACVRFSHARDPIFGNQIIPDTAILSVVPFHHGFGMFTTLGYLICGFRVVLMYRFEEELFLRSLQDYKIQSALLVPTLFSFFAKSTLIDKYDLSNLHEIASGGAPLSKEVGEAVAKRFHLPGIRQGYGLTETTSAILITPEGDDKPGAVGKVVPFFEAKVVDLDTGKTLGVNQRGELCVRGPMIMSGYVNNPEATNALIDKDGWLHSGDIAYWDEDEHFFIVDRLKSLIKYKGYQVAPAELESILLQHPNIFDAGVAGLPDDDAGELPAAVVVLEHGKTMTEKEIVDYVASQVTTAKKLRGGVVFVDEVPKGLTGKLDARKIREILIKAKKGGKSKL
Test [13] can be described thus: qHTS assay to identify small molecule antagonists of the retinoid acid receptor (RAR) signaling pathway - cell viability counter screen (AID 1159551). Further: nearly all actives have a fitted effect of over 35% in size. Further: potency means the concentration at half of the fitted maximal effect. The method, boiled down: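 Seed C3RL4 cells; next day add compound, then retinol to 1 uM final; incubate 6 h at 37 C; add CellTiter-Glo; read luminescence after 30 min at RT.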
Test [14] can be described thus: qHTS assay to identify small molecule agonists of the constitutive androstane receptor (CAR) signaling pathway - cell viability counter screen (AID 1224836). Further: nearly all actives have a fitted effect of over 45% in size. Further: potency means the concentration at half of the fitted maximal effect. Summed up: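 Viability read-out: CellTiter-Fluor fluorescence after 23 h compound exposure at 37 C/5% CO2 in double-stable HepG2-CYP2B6-hCAR cells, with PK11195 present at 0.75 uM final; compounds tested in 15-point titration.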

A short description of test [15]: qHTS assay to identify small molecule agonists of the retinoic acid receptor (RAR) signaling pathway (AID 1159553). The method, boiled down: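 Activation of retinol signaling was monitored via a RARE luciferase reporter in C3RL4 cells. After 6 hr compound treatment at 37 C, detection reagent was added for 30 min at room temperature before luminescence reading.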

Nuclear receptor subfamily 1 group I member 3 (Homo sapiens), sequence (Q14994 whole entry, looked up): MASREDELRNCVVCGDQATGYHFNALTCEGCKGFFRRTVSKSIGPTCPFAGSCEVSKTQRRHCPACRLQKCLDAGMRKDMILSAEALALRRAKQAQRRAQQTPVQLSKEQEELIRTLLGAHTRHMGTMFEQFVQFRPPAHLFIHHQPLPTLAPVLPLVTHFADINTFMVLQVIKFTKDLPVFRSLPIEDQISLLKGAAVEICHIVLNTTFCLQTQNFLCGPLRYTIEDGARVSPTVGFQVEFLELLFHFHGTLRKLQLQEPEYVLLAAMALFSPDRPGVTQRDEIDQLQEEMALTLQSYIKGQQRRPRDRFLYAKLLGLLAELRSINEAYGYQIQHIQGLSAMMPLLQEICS

`CN1CC[C@H](c2c(O)cc(O)c3c(=O)cc(-c4ccccc4Cl)oc23)[C@H](O)C1`: the Potency result in test [1], in [2] and in test [6] was “inactive” throughout. Further, the Potency in test [3] was 0.0668 µM (active); in test [4], 0.0944 µM (active); in test [5], 0.596 µM (active).
`CCCC(=O)c1cc(O)c(O)cc1O`: the Potency result in test [1], in test [2], in [7], in [8], in test [9] and in test [10] was “inactive” each time. The Potency result in [6] was “inactive”. The Potency in test [11] was 43.3 µM (active); in test [12], 31.7 µM (active).
In the case of `CCCCCCCCSCc1cc(C)c(O)c(CSCCCCCCCC)c1`, the Potency entry in [13], in test [11], in test [12], in test [14], in [4] and in test [5] was “inactive” in each case. Besides, the Potency result in [6] was “inactive”.
For the compound `CC/C(=C(/c1ccc(O)cc1)c1ccc(OCCN(C)C)cc1)c1ccccc1`, the Potency in [1] was 36.2 µM (active); in test [2] it was 14.4 µM (active); in [13], 35.9 µM (active); in test [3], 18 µM (active); in [11], 32 µM (active); in test [14] it was 40.3 µM (active). The Potency in [4] is 32 µM (active); in test [5], 35.9 µM (active). Further, the Potency entry in [12] and in test [6] was “inactive” each time.
Consider `c1ccc(-c2ccccc2-c2ccccc2)cc1`, for which the Potency result in test [1], in [13], in test [3], in [11], in test [12] and in test [14] was “inactive” in each case. In addition, the Potency entry in test [4] and in test [5] was “inactive” in each case. Besides, the Potency in test [2] is 43.6 µM (active); in test [6] it was 27.3 µM (active).
For `CCN(CC)c1ccc2c(c1)Oc1cc(N(CC)CC)ccc1C21OC(=O)c2ccccc21`, the Potency result in test [1], in test [3], in test [5] and in [6] was “inactive” in each case. Besides, the Potency in test [13] was 11.9 µM (active); in [11], 6.68 µM (active); in test [12], 13.8 µM (active); in test [14] it was 8.41 µM (active); in test [4], 4.73 µM (active).
Regarding `Cc1ccc(Cl)c(N)c1Cl`, the Potency result in test [1], in [13], in [11], in [12], in [14] and in [6] was “inactive” in each case. The Potency in test [2] was 49 µM (active).
In the case of `CN(C/C=C/c1ccccc1)Cc1cccc2ccccc12`, the Potency was 13.4 µM (active) in test [2] and 26.6 µM (active) in test [13]. Moreover, the Potency result in test [11], in test [12] and in test [14] was “inactive” throughout.
Turning to `CCCCCc1ccc(O)cc1`, the Potency entry in test [13], in [3], in test [11], in test [14], in [4] and in test [5] was “inactive” each time. The results for the Potency in test [12] and in test [6] were 56.4 µM (active) and 54.5 µM (active), respectively.
In the case of `C=CCc1cc(S(=O)(=O)c2ccc(O)c(CC=C)c2)ccc1O`, the Potency result in test [1], in test [2], in test [13], in [15], in test [12] and in [14] was “inactive” in each case. Also, the Potency entry in test [4], in test [5] and in test [6] was “inactive” in each case. Also, the Potency in [3] was 54.5 µM (active).
For `CCC(C)(C)c1ccc(CC(C)CN2C[C@@H](C)O[C@@H](C)C2)cc1` (stereo partly specified), the Potency in test [2] was 12 µM (active). For the same compound, the Potency result in [3], in test [12], in test [14], in [4], in test [5] and in test [6] was “inactive” throughout.
On to `CC(C)(C)NCC(O)COc1nsnc1N1CCOCC1` (stereo unspecified), for which, in [7], the Potency result was “inactive”.
In the case of `CC(=O)Nc1ccc(N=Nc2cc(C)ccc2O)cc1`, the Potency entry in [1], in test [2], in [13], in test [3], in test [4] and in [5] was “inactive” each time. The Potency in test [12] is 3.17 µM (active).
